In PubChem BioAssay (Tox21) one finds Potency data, which are given here for 13 compounds.

Inconclusive results are not listed. Active and inactive are the calls of the source. Unless noted, calls come from the whole dose curve. Bridge positions count the residues as written; N and C are the ends. Square brackets hold non-standard residues; d marks the D form. Peptide text beside a SMILES is read from it. * marks the point of attachment. Sta = CC(C)C[C@H](N)[C@@H](O)CC(=O)O; hArg = N=C(N)NCCCC[C@H](N)C(=O)O; Isovaleryl = CC(C)CC(=O)*; Mpa = O=C(O)CCS

In test [1] the target is Gonadotropin-releasing hormone receptor (Homo sapiens) (UniProt P30968). Briefly: Human gonadotropin-releasing hormone receptor (GnRHR) small molecule agonists, calcium flux assay in GnRHR-HEK293 cells (AID 1920063). Note: nearly all actives have a fitted effect of over 35% in size. In a few lines: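 Compounds dissolved in DMSO are pin-transferred onto dye-loaded GnRHR-HEK293 cells, which were seeded 18 h before at 37 C/5% CO2. Calcium signal is read as fluorescence intensity at 1 s intervals for 3 min.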
A general note: Calcium flux is commonly read through the fluorescence of an indicator in the cells.

For test [2], the target named is KiSS-1 receptor (Homo sapiens) (UniProt Q969F8). Briefly: Human kisspeptin (KISS1R) small molecule agonists, calcium flux assay in KISS1R-HEK293 cells (AID 1920064; active = well fitted activation curve with a large enough effect in the repeat runs). In a few lines: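 Cell line: HEK293, stable human KISS1R. Dye loading 1 h at 37 C after 18 h culture. Read: kinetic fluorescence, 480/540 nm, 3 min at 1 s intervals.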
Test [3] in a line: G protein-coupled receptor (GPCR) small molecule agonists, calcium flux assay: HEK293 wild type cell line counter screen (AID 1920065). The essentials: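 Tox21 10K compounds, 15 concentrations each in triplicate, pin-transferred in DMSO onto dye-loaded cells; kinetic read at 480/540 nm for 3 min, 1 s intervals.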
The nature of test [4]: p53 small molecule agonists, cell-based qHTS assay with human liver microsomes: qHTS cell viability counter screen (AID 1963579). Note: nearly all actives have a fitted effect of over 45% in size. The essentials: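 p53RE-bla cells, 4,000/well, dosed 5 hours after plating, with human liver microsomes (0.5 mg/mL final) plus NADPH (0.5 mg/mL final), 16 hours at 37 C. Viability read as CellTiter-Glo luminescence after 30 min at room temperature.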
On the technique in general: qHTS replaces the single test concentration by a dilution series.

For test [5], the target named is 5-hydroxytryptamine receptor 2A (Homo sapiens) (UniProt P28223). In words: 5-hydroxytryptamine receptor 2A (HTR2A) small molecule antagonists, cell-based qHTS assay (AID 1963586). Note: nearly all actives have a fitted effect of over 45% in size. Note: potency is the fitted concentration of half-maximal effect. The essentials: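 CHO cells stably expressing human HTR2A were plated for 18 h at 37 C, then loaded with calcium dye for 1 h. Compounds were preincubated 5 min at room temperature before DOI (4 nM solution) was added. Kinetic fluorescence was read for 3 min.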

Test [6] has the same target. Briefly: 5-hydroxytryptamine receptor 2A (HTR2A) small molecule agonists, cell-based qHTS assay (AID 1963587). Note: nearly all actives have a fitted effect of over 30% in size. In a few lines:
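Kinetic calcium-flux fluorescence (2 min, 1 sec intervals) after compound addition in agonist mode. HTR2A-CHO cells were cultured 18 h, then dye-loaded 1 h at 37 C.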

The target in test [7] is Muscarinic acetylcholine receptor M1 (Homo sapiens) (UniProt P11229). Briefly: Cholinergic receptor muscarinic 1 (CHRM1) small molecule antagonists, cell-based qHTS assay (AID 1963588). Note: nearly all actives have a fitted effect of over 40% in size. The essentials: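 Compounds were tested at 15 concentrations in three independent runs. Dye-loaded CHRM1-CHO cells were exposed 5 min at room temperature before stimulation by acetylcholine added at 50nM. Intracellular calcium was read kinetically on FDSS for 3 min.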

Test [8] has as its target Beta-2 adrenergic receptor (Homo sapiens) (UniProt P07550). Briefly: Adrenergic beta2 receptor (ADRB2) small molecule antagonists, cell-based qHTS assay (AID 1963592). Note: series mostly up to about 92 µM; nearly all actives have a fitted effect of over 50% in size. The essentials:
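Assay format: CHO-ADRB2 cells, 18-20hr seeding at 37C/5% CO2, then compound plus 1nM isoproterenol agonist mix for 0.5hr RT. Homogeneous time-resolved fluorescence cAMP detection after 1hr, expressed as 665/615 nm ratio.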

Test [9] concerns the target D(2) dopamine receptor (Homo sapiens) (UniProt P14416). Briefly: Dopamine D2 receptor (DRD2) small molecule antagonists, cell-based qHTS assay (AID 1963595; active = well fitted inhibition curve with a large enough effect in the signal ratio in the repeat runs, with a control signal flat; the % refers to the signal ratio). In a few lines:
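HEK293 cells stably expressing DRD2 were preincubated with 0.1 mM Ro20-1724, then with compound for 10 min at room temperature. Cells were stimulated with 200 nM NKH477 plus 12 nM quinpirole for 30 min, and cAMP was read by HTRF.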

Test [10] has as its target Muscarinic acetylcholine receptor M1 (Homo sapiens) (UniProt P11229). In words: Cholinergic receptor muscarinic 1 (CHRM1) small molecule agonists, cell-based qHTS assay (AID 1963589). Note: nearly all actives have a fitted effect of over 35% in size. In a few lines: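 Homogeneous fluorescence calcium flux, agonist mode. Human M1-expressing CHO cells; compound dosed at 15 concentrations, three independent runs; signal sampled every 1 sec.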

Test [11] is described as follows: p53 small molecule agonists, cell-based qHTS assay: qHTS cell viability counter screen (AID 1963581). Note: nearly all actives have a fitted effect of over 45% in size. In a few lines: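 ATP content measured by luminescence in HCT-116 p53RE-bla cells treated 16 h at 37 C, same wells as the reporter screen.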
A short description of test [12]: cAMP Responsive Elements (CRE) small molecule agonists, cell-based qHTS assay (AID 1963590). The essentials:
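HEK 293T cells stably bearing CRE-bla were plated at 2,000 cells per well and rested 18 h. Compounds, positive controls or DMSO were added for 3 h at 37 C. LiveBLAzer B/G substrate was then loaded for 2 h at room temperature.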

The nature of test [13]: cAMP Responsive Elements (CRE) small molecule antagonists, cell-based qHTS assay (AID 1963591; active = well fitted inhibition curve with a large enough effect in the signal ratio in the repeat runs, not every such curve was filed as active; the % refers to the signal ratio). In a few lines:
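First, CRE-bla HEK293T cells settled 18 h at 37 C. Next, compound and 0.25 uM final NKH477 were applied for 3 h. Last, LiveBLAzer B/G substrate was loaded for 2 h at room temperature.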

The target of test [14] is Beta-2 adrenergic receptor (Homo sapiens) (UniProt P07550). Briefly: Adrenergic beta2 receptor (ADRB2) small molecule agonists, cell-based qHTS assay (AID 1963593).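 Note: CHO cells stably overexpressing human ADRB2.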 In a few lines: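 CHO cells stably over-expressing ADRB2 were plated overnight at 37C, then dosed with compounds plus a stimulation mix containing 100uM IBMX and 25uM Ro-20-1724 for 0.5hr at room temperature. cAMP was measured by HTRF competition, 1hr.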

Test [15] addresses D(2) dopamine receptor (Homo sapiens) (UniProt P14416). Briefly: Dopamine D2 receptor (DRD2) small molecule agonists, cell-based qHTS assay (AID 1963594). Note: nearly all actives have a fitted effect of over 35% in size. The essentials:
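cAMP accumulation in DRD2-HEK293 cells measured by HTRF after 1 h detection; compounds added 10 min before NKH477 (200nM […]) forskolin-analogue stimulation, 30 min at room temperature, with Ro20-1724 present at 0.1 mM final.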

Test [16] in a line: p53 small molecule agonists, cell-based qHTS assay with human liver microsomes (AID 1963577). The essentials:
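p53RE-bla cells, 4,000/well, compound added after 5 h, with human liver microsomes 0.5 mg/mL and NADPH 0.5 mg/mL final; 16 h at 37 C, then LiveBLAzer 2 h RT, fluorescence.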

The nature of test [17]: p53 small molecule agonists, cell-based qHTS assay with rat liver microsomes (AID 1963578). In a few lines:
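p53RE-bla cells, 4,000/well, pre-incubated 5 h, then given compounds plus rat liver microsomes (0.5 mg/mL final) and NADPH (0.5 mg/mL final). Incubation 16 h at 37 C; beta-lactamase reporter read by LiveBLAzer fluorescence after 2 h at room temperature.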

A short description of test [18]: p53 small molecule agonists, cell-based qHTS assay with rat liver microsomes: qHTS cell viability counter screen (AID 1963580). Note: nearly all actives have a fitted effect of over 45% in size. The essentials:
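Cytotoxicity counter screen: intracellular ATP read by CellTiter-Glo luminescence in the p53 reporter wells. HCT-116 p53RE-bla cells were treated for 16 h at 37 C alongside rat liver microsomes and NADPH, each 0.5 mg/mL final.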

Test [19] can be described thus: p53 small molecule agonists, cell-based qHTS assay (AID 1963582; active = well fitted activation curve with a large enough effect in the signal ratio in the repeat runs, not every such curve was filed as active; the % refers to the signal ratio). The essentials:
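16 h compound exposure (37 C) of p53 response element–bla cells, preceded by 5 h recovery at 37 C/5% CO2; read-out via LiveBLAzer B/G FRET substrate, 2 h RT, fluorescence intensity.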

Sequence of Gonadotropin-releasing hormone receptor (Homo sapiens) (P30968 whole entry, looked up): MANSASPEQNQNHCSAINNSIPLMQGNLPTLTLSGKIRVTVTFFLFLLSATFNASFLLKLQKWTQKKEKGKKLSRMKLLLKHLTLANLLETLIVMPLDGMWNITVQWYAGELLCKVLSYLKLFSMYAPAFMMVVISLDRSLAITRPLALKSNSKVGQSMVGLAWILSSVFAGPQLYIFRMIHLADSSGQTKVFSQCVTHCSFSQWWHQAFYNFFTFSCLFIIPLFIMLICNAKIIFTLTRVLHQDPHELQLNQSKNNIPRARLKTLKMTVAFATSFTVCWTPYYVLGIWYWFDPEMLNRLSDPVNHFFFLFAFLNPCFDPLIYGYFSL
Sequence of KiSS-1 receptor (Homo sapiens) (Q969F8 whole entry, looked up): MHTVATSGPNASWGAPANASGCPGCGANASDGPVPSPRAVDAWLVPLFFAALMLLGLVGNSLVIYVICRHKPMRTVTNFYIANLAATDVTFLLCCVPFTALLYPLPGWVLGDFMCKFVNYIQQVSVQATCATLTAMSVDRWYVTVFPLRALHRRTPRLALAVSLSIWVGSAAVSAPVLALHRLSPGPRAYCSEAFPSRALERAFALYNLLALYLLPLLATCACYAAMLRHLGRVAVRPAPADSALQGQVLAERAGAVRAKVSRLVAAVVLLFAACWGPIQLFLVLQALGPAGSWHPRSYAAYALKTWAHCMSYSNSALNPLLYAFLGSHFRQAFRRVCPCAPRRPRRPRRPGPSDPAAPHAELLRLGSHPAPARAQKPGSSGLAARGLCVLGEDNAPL
Sequence of D(2) dopamine receptor (Homo sapiens) (P14416 whole entry, looked up): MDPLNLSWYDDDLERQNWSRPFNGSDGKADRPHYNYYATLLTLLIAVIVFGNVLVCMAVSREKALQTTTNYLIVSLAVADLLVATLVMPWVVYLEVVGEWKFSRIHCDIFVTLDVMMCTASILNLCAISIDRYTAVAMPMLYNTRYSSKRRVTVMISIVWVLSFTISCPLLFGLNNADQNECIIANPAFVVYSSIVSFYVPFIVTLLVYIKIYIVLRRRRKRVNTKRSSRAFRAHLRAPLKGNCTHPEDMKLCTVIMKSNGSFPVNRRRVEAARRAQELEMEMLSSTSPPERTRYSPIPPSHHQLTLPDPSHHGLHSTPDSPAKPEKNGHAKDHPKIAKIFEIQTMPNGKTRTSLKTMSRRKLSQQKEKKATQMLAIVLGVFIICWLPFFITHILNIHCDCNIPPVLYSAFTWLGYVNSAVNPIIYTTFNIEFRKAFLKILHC
Sequence of 5-hydroxytryptamine receptor 2A (Homo sapiens) (P28223 whole entry, looked up): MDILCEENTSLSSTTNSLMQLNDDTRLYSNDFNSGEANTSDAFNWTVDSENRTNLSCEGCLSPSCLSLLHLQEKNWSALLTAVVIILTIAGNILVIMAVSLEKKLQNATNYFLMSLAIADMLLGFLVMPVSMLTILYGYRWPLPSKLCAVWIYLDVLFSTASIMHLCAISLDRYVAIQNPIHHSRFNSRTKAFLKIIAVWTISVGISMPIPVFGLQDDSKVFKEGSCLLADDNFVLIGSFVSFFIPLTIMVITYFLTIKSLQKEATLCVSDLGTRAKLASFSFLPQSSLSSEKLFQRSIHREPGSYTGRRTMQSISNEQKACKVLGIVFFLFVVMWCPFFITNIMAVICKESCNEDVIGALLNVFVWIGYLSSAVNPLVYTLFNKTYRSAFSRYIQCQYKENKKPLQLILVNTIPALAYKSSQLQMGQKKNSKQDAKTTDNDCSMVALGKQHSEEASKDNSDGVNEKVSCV
Sequence of Muscarinic acetylcholine receptor M1 (Homo sapiens) (P11229 whole entry, looked up): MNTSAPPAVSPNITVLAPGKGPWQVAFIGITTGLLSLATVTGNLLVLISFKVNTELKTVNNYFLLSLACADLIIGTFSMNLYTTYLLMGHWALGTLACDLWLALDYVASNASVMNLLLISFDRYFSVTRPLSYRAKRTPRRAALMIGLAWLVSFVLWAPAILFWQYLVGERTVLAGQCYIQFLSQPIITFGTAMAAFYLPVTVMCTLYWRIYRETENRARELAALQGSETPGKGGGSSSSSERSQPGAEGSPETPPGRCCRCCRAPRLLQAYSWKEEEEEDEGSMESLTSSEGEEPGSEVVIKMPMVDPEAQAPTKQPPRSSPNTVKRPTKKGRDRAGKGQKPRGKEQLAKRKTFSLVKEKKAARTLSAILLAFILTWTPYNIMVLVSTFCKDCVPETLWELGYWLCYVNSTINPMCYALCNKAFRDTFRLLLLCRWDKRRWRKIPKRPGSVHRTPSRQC
Sequence of Beta-2 adrenergic receptor (Homo sapiens) (P07550 whole entry, looked up): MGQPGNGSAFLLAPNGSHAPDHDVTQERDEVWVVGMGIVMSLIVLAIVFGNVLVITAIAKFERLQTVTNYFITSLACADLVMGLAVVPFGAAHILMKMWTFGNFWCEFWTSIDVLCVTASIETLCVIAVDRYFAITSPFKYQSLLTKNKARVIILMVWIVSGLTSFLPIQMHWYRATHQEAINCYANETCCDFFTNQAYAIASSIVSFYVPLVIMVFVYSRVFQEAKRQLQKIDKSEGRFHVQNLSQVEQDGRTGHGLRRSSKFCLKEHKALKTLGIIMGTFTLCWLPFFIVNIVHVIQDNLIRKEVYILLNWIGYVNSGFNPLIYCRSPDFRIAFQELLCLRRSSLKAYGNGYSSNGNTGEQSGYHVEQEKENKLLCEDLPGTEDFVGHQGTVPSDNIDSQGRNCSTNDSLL

As for `O=S(=O)(NS(=O)(=O)C(F)(F)F)C(F)(F)F`, the Potency result in test [1], in test [2], in [3], in [4], in test [5] and in test [6] was “inactive” in each case. In addition, the Potency result in [7], in test [8] and in test [9] was “inactive” throughout.
As for `CC(C)C[C@H](NC(=O)CNC(=O)[C@H](Cc1ccc(O)cc1)NC(=O)[C@H](CO)NC(=O)[C@H](Cc1c[nH]c2ccccc12)NC(=O)[C@H](Cc1cnc[nH]1)NC(=O)[C@@H]1CCC(=O)N1)C(=O)N[C@@H](CCCN=C(N)N)C(=O)N1CCC[C@H]1C(=O)NCC(N)=O` (stereo in doubt), the Potency entry in test [5], in test [6] and in [7] was “inactive” throughout.
Consider `NC(=O)[C@@H]1CSSCCC(=O)N[C@@H](CCCCN=C(N)N)C(=O)NCC(=O)N[C@@H](CC(=O)O)C(=O)N[C@@H](Cc2c[nH]c3ccccc23)C(=O)N2CCC[C@H]2C(=O)N1` ([Mpa][hArg]GDWPC-NH2; disulfide 1-7), for which the Potency entry in test [5], in test [6], in [7] and in test [10] was “inactive” throughout.
In the case of `CN1CC[C@]23c4c5ccc(O)c4O[C@H]2[C@@H](O)C=C[C@H]3[C@H]1C5`, the Potency entry in [1], in test [2], in [3], in test [11], in [5] and in [6] was “inactive” each time. The Potency entry in [10], in test [12], in test [13], in test [8], in test [14] and in test [15] was “inactive” throughout. In test [9], the Potency result is “inactive”.
For the compound `ClC1=C(Cl)[C@]2(Cl)[C@@H]3[C@H]4C[C@H]([C@@H]5O[C@H]45)[C@@H]3[C@@]1(Cl)C2(Cl)Cl`, the Potency entry in test [1], in test [2], in test [16], in [17], in test [4] and in test [18] was “inactive” throughout. Besides, the Potency result in test [11], in [19], in test [15] and in test [9] was “inactive” each time.
As for `NC(=O)CC[C@@H]1NC(=O)[C@H](Cc2ccccc2)NC(=O)[C@H](Cc2ccc(O)cc2)NC(=O)CCSSC[C@@H](C(=O)N2CCC[C@H]2C(=O)N[C@@H](CCCN=C(N)N)C(=O)NCC(N)=O)NC(=O)[C@H](CC(N)=O)NC1=O`, the Potency result in [6], in test [7] and in test [10] was “inactive” in each case.
`CC(C)CC(=O)N[C@H](C(=O)N[C@H](C(=O)N[C@@H](CC(C)C)[C@@H](O)CC(=O)N[C@@H](C)C(=O)N[C@@H](CC(C)C)[C@@H](O)CC(=O)O)C(C)C)C(C)C` (Isovaleryl-VV[Sta]A[Sta]-OH): the Potency entry in test [5], in test [6], in [7] and in test [10] was “inactive” in each case.
Take `CCC1(c2cnc[nH]2)Cc2ccccc2C1`: the Potency entry in test [16], in test [17], in [4], in test [18], in [11] and in [19] was “inactive” each time.
Take `CN1C(=O)C(O)N=C(c2ccccc2)c2cc(Cl)ccc21` (configuration not stated): the Potency result in test [1], in test [2], in [3], in test [11], in test [6] and in test [7] was “inactive” throughout. Further, the Potency result in test [10], in test [12], in test [13], in [8], in test [15] and in test [9] was “inactive” in each case.
For the compound `O=S(=O)(O)c1cc(O)ccc1O`, the Potency entry in test [4], in test [18] and in test [11] was “inactive” each time.
Consider `CCOC(=O)C(SP(=S)(OC)OC)c1ccccc1` (configuration not stated), for which the Potency result in test [1], in test [3], in test [4], in [11], in test [19] and in test [5] was “inactive” each time. The Potency result in test [6], in test [7], in test [10], in test [12], in test [13] and in [8] was “inactive” in each case. Besides, the Potency result in test [14] and in [9] was “inactive” in each case.
Regarding `CNC(=O)Oc1cccc(C(C)C)c1`, the Potency entry in test [2], in [3], in test [4], in [18], in [11] and in test [5] was “inactive” in each case. For the same compound, the Potency result in test [6], in test [10], in test [12], in [13], in [8] and in test [14] was “inactive” throughout. Moreover, the Potency entry in test [15] and in test [9] was “inactive” throughout.
As to `COP(=O)(OC)O/C(=C/Cl)c1cc(Cl)c(Cl)cc1Cl`, the Potency result in test [1], in test [2], in test [3], in [11], in [19] and in test [6] was “inactive” each time. Moreover, the Potency result in test [7], in test [10], in test [12], in [15] and in [9] was “inactive” in each case. For the same compound, in [5], the Potency was 15.8 µM (active).
